The results in this text go back to the supplement of paper PMC6555819.

The test system of the assay is PPARg homodimer (NR concentration 180 nM). As to the kind of experiment: PBM binding z-score (relative to random genomic background probes); higher = stronger binding; sequences stand for … in GC…GCGATTGACAGCGTAGAATGAAGG
The gist of the method: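 Ligand-free nuclear receptor dimers were bound for 1 h to custom Agilent 4×180K protein-binding microarrays. Detection used antibodies against each partner (one per run). Binding z-scores rest on regression-normalized fluorescence, with random background probes as the reference.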
In turn, ATCGAAATGTCGAGGTGAGTATAGAGAAAGGGAA returned a PBM binding z-score of -0.704.
To ACTAGCAGGCCCAGTTTGGGTCACTCAAACAAAG belongs -0.457; to CCTAGTTGGTCGGGAGGTCACACACCGGATATGA, 3.59.
To ATCTCTAGGTAAAGACAGTTCAGTGAATGCAAAT belongs 0.86; to CCGATTGGGGCAAGGTTACCATAACGCACAGCCA, 0.0331; to GCTGTTAGGTCAACTGATGGTCAGCTAAAGCTCG, 3.51.
To AGAATGAGGTTATACGTAGTTCAGGGAAGAAAGT belongs 0.814; to CCTTGTTGGTCAAGGTCACACACGCTATAGGTAC, 2.49.
Consider CGTCCAAGGTCAGAGAGGTCAGTTAATGCCGAGT, for which the PBM binding z-score stood at 6.18.
To TCGAGTAGGTCAGGGGCATTCAGAATGGCGTCGA belongs 1.33.
The value for GCAGACAGGTGAAACGCAGGAAACTCAGGGTGGC was -0.537; that for ACTCGGAGAACAAAGGTCAGAGCTACGCCAGTGA was 1.94.
The sequence ATCTCTAGGTAAAGATAGATCAGTGAATGCAAAT registered a PBM binding z-score of -0.283.
Turning to CGTCCAAGGGCAAAGGTCAGTGAAGAGATGACGG, the PBM binding z-score was 1.99.
TCTCGGAGGACACGAACGGTCAGAGCTCGACATC yielded a PBM binding z-score of -0.693.
With GCGACTGGGGTATCAGCAGGTTACCATAACTTAA, the PBM binding z-score was 0.313.
Consider ATCTCTAGGTAAAAAGTTCAGTGAAAGAGAGGAC, for which the PBM binding z-score was determined as 1.73.
The value for CTCGAAAGGTCGGTTAAGGTGAGTATACGGATAA was 1.69; that for GCTGCTAGGTCAGGTTGGTCACCTAACGGGTACG was 0.888; that for GGAACGAGGGCAAAGTTGATAGCATCTGTCGACG was -0.0124.
CCTTACGGGTGACTGACAGGTTATAGCATTTGGA had a PBM binding z-score of 0.697.
For AATCCAGGGTCATCGTAGGCCAGAGTACGCACAG, the PBM binding z-score was found to be 2.41.
To ACTAGCAGGCCAAGTCTGGGTCACTCAAACAAAG belongs 0.811; to ATCTCTAGGTAAGACTAAGTTCAGTGAAGAACGC, 1.48.
The value for CAAACTAGGTCAGCGGAAGGTCAAAGTCCGCATG was 5.64.
To GATACAGGGTCAAGGCCGGAGTACGCGTATTGAT belongs 1.8.
Sequence GCGTACGGGTCAAAGGTTATAGCATGAATAGAAT returned a PBM binding z-score of 4.07.
In turn, CGATCGAGGGCATGAGTTGATAGCAAATGCCGAT yielded a PBM binding z-score of 0.296.
To GTACCTAGGTGAATAGGTCGTTGATGAGTAGGCG belongs 0.221.
To TCTATTAGTTTATTAGGGCAACCGAAACAGCGGA belongs 1.44; to GCTCGGCGGACAAGGTCAGAGCTTTGTCCGTAGA, -0.129.
In turn, ACTAGCAGGCCAAGGGTCTCTCAAGATTAGTCCG showed a PBM binding z-score of -0.604.
In turn, GCTGCTAGGTCAGGTTGGTCAGATAACGGGTACG had a PBM binding z-score of 0.742.
To GCTAGCAGGCCATTTGAGTCACTCAATGACGGGC belongs -0.951; to CGAACGAGGGCATGCGTTGATAGCAAATGCCGAT, 0.165.
AATAGCAGGCCAAGTTTGGGTCACTCAAACAAAG returned a PBM binding z-score of 0.551.
The value for TCTAGTTCGTCAAAGGTCACACACTCGAAATGCG was 3.82; that for ACTTACGGGTCAACGAGGTTATAGTACGCGTATA was 2.88.
To AGAATGAGGGCAATGAGTTGATAGCACGGGTGGC belongs 0.0668; to ACTAGCAGGCCAAGTTTGGGTCACTGAAACAAAG, 0.506.
